Test results reported in PubChem BioAssay (NCI).
Compounds without any hit were thinned out: in the full panel of roughly 79,000, 15% have a hit. Unmarked numbers belong to inactive results. The source made the active and inactive calls. Rule as the data show it: active = growth inhibition above about 70%; inactive = the rest.

Experiments:
[1] = NCI Yeast Anticancer Drug Screen. Data for the rad50 strain (AID 155);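 also: 0% = growth of vehicle-only cultures of the same strain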; settings: S. cerevisiae rad50 strain growth inhibition; at 50.0 µM; stronger effect = higher value
How it was run: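 Inhibition values express reduced yeast growth in compound-treated cultures relative to vehicle-treated controls.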

[2] = NCI Yeast Anticancer Drug Screen. Data for the mec2-1 strain (AID 157); settings: S. cerevisiae mec2-1 strain, at 50.0 µM, stronger effect = higher value
How it was run: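 Mutant yeast (mec2-1) grown with compound; growth inhibition relative to vehicle control reported.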

[3] = NCI Yeast Anticancer Drug Screen. Data for the sgs1 mgt1 strain (AID 161);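 also: 0% = growth of cultures given vehicle only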; settings: S. cerevisiae sgs1 mgt1 strain, at 50.0 µM, stronger effect = higher value
How it was run: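 This yeast growth screen uses a strain with defined DNA-repair lesions; compound-treated growth is compared with vehicle-treated growth.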

[4] = NCI Yeast Anticancer Drug Screen. Data for the cln2 rad14 strain (AID 165);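 also: 0% = growth equal to vehicle treated cultures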; settings: S. cerevisiae cln2 rad14 strain, at 50.0 µM, stronger effect = higher value
How it was run: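 Readout is yeast growth inhibition versus vehicle-treated controls, using a strain with cln2 and rad14 alterations exposed to compound.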

[5] = NCI Yeast Anticancer Drug Screen. Data for the bub3 strain (AID 167); settings: S. cerevisiae bub3 mutant strain, at 50.0 µM, stronger effect = higher value
How it was run: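 Steps: expose the mutant yeast strain to compound; grow alongside vehicle-treated cultures; measure growth; express inhibition against the vehicle cultures.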

[6] = NCI Yeast Anticancer Drug Screen. Data for the mlh1 rad18 strain (AID 175); settings: S. cerevisiae mlh1 rad18 strain growth inhibition; at 50.0 µM; stronger effect = higher value
How it was run: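 Genetically defined yeast (DNA repair-deficient) exposed to compounds; growth inhibition determined relative to vehicle.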

| SMILES | growth inhibition [1] | growth inhibition [2] | growth inhibition [3] | growth inhibition [4] | growth inhibition [5] | growth inhibition [6] |
| --- | --- | --- | --- | --- | --- | --- |
| O=S1(=O)C(c2cccc(C(F)(F)F)c2)=C(O)c2cc3ccccc3nc21 | 47.9% | 21% | 49.2% | 33.2% | -4.6% | 18.6% |
| O=C1CC(O)(c2ccccc2)C(c2ccccc2)=C1c1ccccc1 (stereo unspecified) | 29.8% | 21.4% | 14.3% | 32.7% | -2.15% | 36.8% |
| O=C(Nc1ccc(Br)cc1)Nc1ccc(Br)cc1 | -23.3% | 8.15% | 15.3% | -36.4% | 31.9% | 6.25% |
| Cn1c([N+](=O)[O-])cnc1/C=C1\CCc2cc(OCCN3CCCC3)ccc2C1=O | 30.4% | 24.3% | 36.4% | 21.6% | -2% | 38.3% |
| O=C1c2ccccc2CN(C(=Nc2ccccc2)Nc2ccccc2)c2ccccc21 | 15.1% | 2.95% | -0.55% | -25.7% | -0.7% | 14.9% |
| COc1ccc(Cl)cc1NC(=O)Nc1ccc(F)c([N+](=O)[O-])c1 | 10% | 38% | 29.2% | -9.8% | 33.5% | 23.8% |
| CCc1cccc(OC(=O)CCl)c1 | 3.1% | 7.5% | -1.65% | -24.4% | -17.8% | -5.1% |
| CCOCCOCCOC(C)Oc1ccc(Cl)cc1 (stereo unspecified) | 4.05% | 8.4% | -9.05% | 10.7% | 6.15% | 9.55% |
| Cc1ccc(NC(=O)Nc2cccc(Cl)c2)cc1C | -0.1% | 5.05% | -4.95% | -17.2% | 5.1% | -16.6% |
| c1ccc(N=C2SC(=NC3CCCCC3)N(C3CCCCC3)C2=Nc2ccccc2)cc1 | 3.35% | -18.9% | -0.05% | 9.1% | -4.9% | -29.3% |
| CC1=C(c2cc(C(=O)Nc3cccc(C(F)(F)F)c3)nc(NC#N)n2)Sc2ccccc2N1 | 17.4% | 1.2% | -3.2% | -2.85% | 2.7% | 11.8% |
| C/C(CC(O)(C(F)(F)F)C(F)(F)F)=N\N | -31.9% | -49.8% | -20.4% | -7.6% | -4.5% | -23.4% |
| CCCCCCCCCCCCCCCC(=O)O | -12.9% | -34.1% | -18.9% | -2.9% | -29.8% | -34.9% |
| CC(C)Oc1ccc(CCOC(=O)Nc2cccc3ccccc23)cc1 | -0.5% | 0.85% | 2% | 6.65% | 3.8% | 9.5% |
| Cc1c(-c2ccccc2)nc(N(C)C)oc1=O | 19% | -5.05% | -6.8% | -9% | -16.2% | -7.8% |
| COc1ccc2cc3n(cc-2c1=O)CCc1cc2c(cc1-3)OCO2 | -8.65% | -3.1% | 5.65% | -14.4% | -6.65% | 1.45% |
| COC(=O)C(=O)[C@@H](O)[C@H](O)[C@@H](O)CO | 29.8% | 23.7% | 25% | 13.1% | 25.7% | 23.6% |
| CC(=O)Nc1ccc(Sc2ccc(NC(C)=O)cc2O)c(O)c1 | 34.1% | 17% | 32% | -31.4% | 14.7% | 41.9% |
| C=C(Br)CN1CCC2(c3ccccc3)C(=O)C([Se]c3ccccc3)CCC12 (stereo unspecified) | -5.45% | 8.15% | 8.9% | -7.25% | -1.35% | -0.95% |
| CCCNc1nc2c(s1)c1c(O)c3c(O)c(C)c4c(c32)C(=O)C(C)(O/C=C\C(OC)C(C)C(OC(C)=O)C(C)C(O)C(C)C(O)C(C)/C=C/C=C(/C)C(=O)N1)O4 (stereo unspecified) | 8.75% | 9.7% | 3.2% | 10.2% | 14.2% | 17.3% |
| OC(CC1CCCCN1)c1cc2c(Cl)cc(Cl)cc2c2cc(C(F)(F)F)ccc12 (stereo unspecified) | 68% | 50.6% | 42.5% | 30.1% | 98.8% (active) | 52% |

| SMILES | growth inhibition [1] | growth inhibition [2] | growth inhibition [3] | growth inhibition [4] | growth inhibition [5] | growth inhibition [6] |
| --- | --- | --- | --- | --- | --- | --- |
| O=[N+]([O-])c1ccc2c3c(ccc([N+](=O)[O-])c13)CC2 | -9.35% | -13.3% | -6.75% | -29.2% | -18.4% | -18.3% |
| CCCCCCC(N)(CCCCCC)C(=O)Nn1c(C)ccc1C | 45% | 13.1% | 9.8% | -20.6% | 4.25% | 31.2% |
| C=C1C(=O)C23C(O)CC4C(C)(C)[C@@H](OC(C)=O)CCC4(C)[C@]2(O)CCC1[C@@H]3O (stereo partly specified) | 46.8% | 48.9% | 44.9% | 40.1% | 70.5% (active) | 67% |
| C/C(=C\c1ccccc1)C(=O)c1c(C)cc(C)cc1C | 26.9% | -2.9% | 11.1% | -0.2% | -5.45% | -11.8% |
| CC(C)OC(=O)NN(C)c1ccccc1 | 15.4% | 11.1% | 14% | -54.3% | 3.9% | 13.8% |
| CCOc1ccc(N2N=C(C)CCC2=O)cc1 | 6.2% | 1.9% | 5.15% | -10.6% | 6.15% | 0.2% |
| COc1ccc(/C=N/N2CN(C(C)C(=O)O)C(O)(CCl)N=C2N)cc1OC (stereo unspecified) | 0.95% | -8.95% | -3% | -27.4% | 5.1% | -1.5% |
| FC(F)(Br)C(F)(Cl)Br (stereo unspecified) | 18.6% | 18.8% | 17.6% | 17.4% | 1.5% | 24.7% |
| CN(C)CCCNc1ccc([N+](=O)[O-])c2nc3ccccc3c(N)c12 | -2.1% | -64.7% | 6.45% | -0.5% | -11.4% | 65.6% |
| Nc1ccc2c(c1)C(=O)c1cc(C(=O)O)ccc1-2 | 21.2% | -2.55% | 9.75% | 15.9% | 12.8% | -10.1% |
| O=C(OC(c1ccc(Cl)cc1)c1ccc(Cl)cc1)C(c1ccc(Cl)cc1)c1ccc(Cl)cc1 | 15.5% | 10.4% | 14.8% | -13.5% | -3.35% | 30.7% |
| CN1CCN(C(=O)/C(=C/c2ccccc2)NC(=O)c2ccccc2)CC1 | -6.8% | 4% | 8.05% | -12.7% | 0.1% | 8.1% |
| CCCCNC(=O)CCC(NS(=O)(=O)c1ccc(C)cc1)C(=O)NCCCC (stereo unspecified) | 5.1% | 2.1% | -9% | 1.85% | -3.1% | -18.7% |
| COc1ccc(C2=C(OC(C)=O)c3cccn3-c3ccccc3S2)cc1 | -34.5% | -49.9% | -28.8% | -45.9% | -45.8% | 2.15% |
| Nc1ccnc(SCCCCc2ccccc2)n1 | 15.6% | 64.4% | 59% | -6.15% | 74% (active) | 64% |
| O=c1nc2sc3ccccc3c(=O)n2[nH]1 | -39.6% | -42% | -2.85% | 6.85% | -12.2% | -28.8% |
| CCCCCCCCCCCCCCCCCCC1=C(O)C(=O)C=C(OC)C1=O | 18.2% | -6.5% | -3.05% | -2.4% | 4.4% | 8.75% |
| COc1cccc(NC(=O)NC(C)(C)C)c1 | 8.2% | -16.1% | 1.2% | -42.1% | -0.7% | -0.05% |
| CCCCCCNC(=O)c1ccc(C(=O)NCCCCCC)cc1 | 3.4% | -13.3% | -27% | -19.5% | 6% | -31.9% |
| NS(=O)(=O)c1ccc(N=Nc2c[nH]c(=O)c(O)c2)cc1 | 3.45% | 4.95% | -9.55% | -37.4% | -60.4% | 2.3% |
